Source: paper PMC7862700, “An all-to-all approach to the identification of sequence-specific readers for epigenetic DNA modifications on cytosine”

Columns and labels:
Test in all cases: DAPPL (digital affinity profiling via proximity ligation, sequencing); 10 mM Tris-HCl pH 7.5, 50 mM NaCl, 1 mM DTT, 4% glycerol, room temperature, 30 min; GST-TFs on glutathione beads, 16-mer random dsDNA library, 0.1% formaldehyde crosslink after washing; high values mean tight binding
Settings in all cases: protein: recombinant; tags: N-terminal GST; dsDNA, one strand shown
FLI1 = target: T1, FLI1 (Homo sapiens, UniProt Q01543 1-452)
T1 sequence: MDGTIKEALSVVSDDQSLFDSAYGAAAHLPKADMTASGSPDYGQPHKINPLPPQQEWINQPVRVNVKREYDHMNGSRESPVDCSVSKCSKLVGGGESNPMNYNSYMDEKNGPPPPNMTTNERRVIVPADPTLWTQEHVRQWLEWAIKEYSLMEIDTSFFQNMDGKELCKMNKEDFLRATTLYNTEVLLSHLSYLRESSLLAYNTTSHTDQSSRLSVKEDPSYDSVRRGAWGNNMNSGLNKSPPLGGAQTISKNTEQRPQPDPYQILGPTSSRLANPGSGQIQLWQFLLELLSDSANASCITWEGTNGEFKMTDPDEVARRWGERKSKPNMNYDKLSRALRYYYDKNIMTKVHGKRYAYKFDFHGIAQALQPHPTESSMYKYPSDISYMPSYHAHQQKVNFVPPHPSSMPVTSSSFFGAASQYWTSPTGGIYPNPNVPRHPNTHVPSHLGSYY
Outline: (§1)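 Human transcription factors carrying a GST fusion were produced in yeast, bound to glutathione beads, tagged with DNA barcodes and pooled together with a tag-only sample. Each pool was held with 200 nmole of a random double-stranded 16-mer DNA library in Tris/NaCl/DTT/glycerol buffer for 30 min at room temperature, then washed, crosslinked in 0.1% formaldehyde, proximity-ligated with BsaI/T4 ligase (1 h, 37 °C), PCR-amplified and sequenced on an Illumina NextSeq500. Binding signal is the read frequency of each hexamer for a given factor divided by its frequency in the tag-only sample.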

ELK1 = target: T2, ELK1 (Homo sapiens, UniProt P19419 1-428)
T2 sequence: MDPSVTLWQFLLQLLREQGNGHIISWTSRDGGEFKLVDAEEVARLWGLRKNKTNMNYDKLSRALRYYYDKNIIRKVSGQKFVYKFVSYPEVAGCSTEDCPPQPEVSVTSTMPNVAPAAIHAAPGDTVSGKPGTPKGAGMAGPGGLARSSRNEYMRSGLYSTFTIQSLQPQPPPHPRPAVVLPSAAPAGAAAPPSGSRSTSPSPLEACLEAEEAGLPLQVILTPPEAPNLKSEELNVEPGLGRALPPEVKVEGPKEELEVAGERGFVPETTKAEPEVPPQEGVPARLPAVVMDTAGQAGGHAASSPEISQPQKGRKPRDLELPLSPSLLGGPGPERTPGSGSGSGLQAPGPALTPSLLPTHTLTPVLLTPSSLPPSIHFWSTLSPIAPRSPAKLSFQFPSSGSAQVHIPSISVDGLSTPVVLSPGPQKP
Outline: as §1

GABPA = target: T3, GABPA (Homo sapiens, UniProt Q06546 1-454)
T3 sequence: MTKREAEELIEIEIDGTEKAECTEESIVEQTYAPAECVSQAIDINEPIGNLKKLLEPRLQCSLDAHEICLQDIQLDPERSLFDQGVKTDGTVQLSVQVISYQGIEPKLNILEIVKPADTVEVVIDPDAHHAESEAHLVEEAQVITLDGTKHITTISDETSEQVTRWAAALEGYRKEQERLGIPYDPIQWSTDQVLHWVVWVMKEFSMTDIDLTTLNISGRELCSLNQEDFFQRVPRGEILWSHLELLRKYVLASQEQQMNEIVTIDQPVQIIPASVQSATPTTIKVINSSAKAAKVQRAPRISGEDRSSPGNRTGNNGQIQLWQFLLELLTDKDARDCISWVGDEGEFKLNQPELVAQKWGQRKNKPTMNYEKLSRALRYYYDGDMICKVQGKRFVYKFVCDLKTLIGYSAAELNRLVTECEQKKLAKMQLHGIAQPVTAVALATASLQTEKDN
Outline: as §1

ERG = target: T4, ERG (Homo sapiens, UniProt P11308 1-479)
T4 sequence: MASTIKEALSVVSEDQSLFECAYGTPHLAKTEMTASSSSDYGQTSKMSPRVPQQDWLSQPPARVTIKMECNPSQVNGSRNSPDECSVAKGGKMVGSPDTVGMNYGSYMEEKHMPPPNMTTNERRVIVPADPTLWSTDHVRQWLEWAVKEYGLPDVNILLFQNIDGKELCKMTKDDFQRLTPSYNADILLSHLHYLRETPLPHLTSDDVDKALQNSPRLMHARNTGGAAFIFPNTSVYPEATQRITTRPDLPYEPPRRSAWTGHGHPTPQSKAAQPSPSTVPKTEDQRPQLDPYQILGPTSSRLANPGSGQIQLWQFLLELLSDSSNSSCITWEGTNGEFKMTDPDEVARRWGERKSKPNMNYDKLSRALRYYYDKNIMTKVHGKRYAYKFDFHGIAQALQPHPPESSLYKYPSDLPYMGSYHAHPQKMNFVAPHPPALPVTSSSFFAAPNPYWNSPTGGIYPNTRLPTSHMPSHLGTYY
Outline: as §1

ELF1 = ELF1 (Homo sapiens, UniProt P32519 1-619)
Chain of ELF1 (P32519 whole entry): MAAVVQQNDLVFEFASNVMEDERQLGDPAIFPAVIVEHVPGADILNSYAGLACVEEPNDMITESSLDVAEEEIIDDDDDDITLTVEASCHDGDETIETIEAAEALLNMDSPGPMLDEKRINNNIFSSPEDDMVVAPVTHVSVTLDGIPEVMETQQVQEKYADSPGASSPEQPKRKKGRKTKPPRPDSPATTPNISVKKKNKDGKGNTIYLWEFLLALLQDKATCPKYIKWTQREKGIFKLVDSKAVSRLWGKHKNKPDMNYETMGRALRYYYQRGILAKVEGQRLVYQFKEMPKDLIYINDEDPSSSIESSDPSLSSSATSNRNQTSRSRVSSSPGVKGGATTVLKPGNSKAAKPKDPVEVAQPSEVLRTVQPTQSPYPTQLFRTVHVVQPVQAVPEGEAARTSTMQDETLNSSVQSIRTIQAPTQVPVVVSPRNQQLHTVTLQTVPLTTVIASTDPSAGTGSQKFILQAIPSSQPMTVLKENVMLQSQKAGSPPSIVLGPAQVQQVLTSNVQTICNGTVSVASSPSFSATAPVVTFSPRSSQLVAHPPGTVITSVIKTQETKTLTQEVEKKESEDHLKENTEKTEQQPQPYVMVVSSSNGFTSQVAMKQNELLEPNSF
Outline: as §1

EHF = target: T5, EHF (Homo sapiens, UniProt Q9NZC4 1-300)
T5 sequence: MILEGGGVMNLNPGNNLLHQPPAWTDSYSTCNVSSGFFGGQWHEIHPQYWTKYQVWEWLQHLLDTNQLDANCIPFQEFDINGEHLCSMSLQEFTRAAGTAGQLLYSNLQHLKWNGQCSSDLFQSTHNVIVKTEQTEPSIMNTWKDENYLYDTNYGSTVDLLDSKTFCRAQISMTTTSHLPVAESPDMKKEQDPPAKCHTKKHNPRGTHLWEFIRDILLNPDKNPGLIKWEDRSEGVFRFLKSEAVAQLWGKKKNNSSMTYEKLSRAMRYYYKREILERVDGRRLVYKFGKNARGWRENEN
Outline: as §1

SPI1 = SPI1 (Homo sapiens, UniProt P17947 1-270)
Outline: as §1

SPIB = SPIB (Homo sapiens, UniProt Q01892 1-262)
Chain of SPIB (Q01892 whole entry): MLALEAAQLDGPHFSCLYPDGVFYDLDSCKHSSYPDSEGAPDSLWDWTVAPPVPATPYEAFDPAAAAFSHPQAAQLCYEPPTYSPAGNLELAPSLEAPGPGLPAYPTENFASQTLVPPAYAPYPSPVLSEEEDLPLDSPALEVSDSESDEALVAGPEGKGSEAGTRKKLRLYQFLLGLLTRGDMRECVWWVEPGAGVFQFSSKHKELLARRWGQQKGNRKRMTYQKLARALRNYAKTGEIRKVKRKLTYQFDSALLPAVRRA
Outline: as §1

ELK3 = target: T6, ELK3 (Homo sapiens, UniProt P41970 1-407)
T6 sequence: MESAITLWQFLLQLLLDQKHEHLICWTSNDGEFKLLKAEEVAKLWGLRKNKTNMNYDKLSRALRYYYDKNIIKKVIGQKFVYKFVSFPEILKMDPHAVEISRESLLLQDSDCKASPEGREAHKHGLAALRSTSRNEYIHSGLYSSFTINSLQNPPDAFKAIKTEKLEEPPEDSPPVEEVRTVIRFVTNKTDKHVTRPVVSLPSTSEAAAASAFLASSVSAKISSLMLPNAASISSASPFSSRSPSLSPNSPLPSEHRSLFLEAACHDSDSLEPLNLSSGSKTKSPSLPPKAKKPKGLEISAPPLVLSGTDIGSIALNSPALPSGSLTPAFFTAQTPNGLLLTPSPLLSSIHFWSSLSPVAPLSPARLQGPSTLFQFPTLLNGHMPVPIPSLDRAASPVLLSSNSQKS
Outline: as §1

ATGTTA
binding signal (FLI1): 1.24 fold enrichment (6-mer frequency, TF over GST control)
binding signal (ELK1): 1.25 fold enrichment (6-mer frequency, TF over GST control)
binding signal (GABPA): 1.26 fold enrichment (6-mer frequency, TF over GST control)
binding signal (ERG): 1.22 fold enrichment (6-mer frequency, TF over GST control)
binding signal (ELF1): 1.22 fold enrichment (6-mer frequency, TF over GST control)
binding signal (EHF): 1.23 fold enrichment (6-mer frequency, TF over GST control)
binding signal (SPI1): 1.13 fold enrichment (6-mer frequency, TF over GST control)
binding signal (SPIB): 1.17 fold enrichment (6-mer frequency, TF over GST control)
binding signal (ELK3): 1.15 fold enrichment (6-mer frequency, TF over GST control)
